The text below walks through data of PubChem BioAssay (NCATS).

Unmarked numbers belong to inactive results. Inconclusive results are not listed. The source made the active and inactive calls. Unless noted, calls come from the whole dose curve; as a rule, active = well fitted curve in the direction sought with a large enough effect; inconclusive = small, poorly fitted or top-dose-only effect, or another doubt; inactive = no such curve, though single readings can be large; an effect the other way counts as inactive or inconclusive.

Test [1] is described as follows: Cell Viability - N2a (AID 540).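 For activity change, negative = cytotoxicity: plate controls were DMSO alone for no effect and tamoxifen control for full effect.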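 Note: cells exposed to compound for 40 h at 37 °C; nearly all actives have a fitted effect of over 45% in size.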 Note: potency is the fitted concentration of half-maximal effect. The conditions noted are these: N2a mouse neuroblastoma cell viability; activity change, negative = cytotoxicity: at 92.2 µM (top of the series). An outline of the steps: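 First, 1500 N2a cells per well incubate 5 hr at 37 °C; next, compounds are added and incubated 40 hr at 37 °C; finally CellTiter-Glo is added and luminescence read after 20 min, with AC50 derived by Hill modeling.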

Test [2] is described as follows: Cell Viability - NIH 3T3 (AID 541).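 For activity change, negative = cytotoxicity: plate controls were DMSO alone for no effect and tamoxifen positive control for full effect.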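 Note: cells exposed to compound for 40 hours; nearly all actives have a fitted effect of over 25% in size.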 Note: potency is the fitted concentration of half-maximal effect. Particulars: NIH 3T3 cell viability, qHTS; activity change, negative = cytotoxicity: at 92.2 µM (top of the series). An outline of the steps: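 AC50 values reflect concentration-dependent loss of intracellular ATP in NIH 3T3 cells after 40 hr treatment in complete culture medium, quantified by luciferase-based luminescence.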
Test [3] in a line: Cell Viability - H-4-II-E (AID 543).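 Note: cells exposed to compound for 40 hours; nearly all actives have a fitted effect of over 35% in size.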 Note: potency is the fitted concentration of half-maximal effect. In outline:
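Here, cytotoxicity is measured in the rat hepatoma line H-4-II-E as loss of intracellular ATP after 40 hr compound treatment, detected by luciferase luminescence.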

A short description of test [4]: Cell Viability - Renal Proximal Tubule (AID 545).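 Note: cells exposed to compound for 40 hours; nearly all actives have a fitted effect of over 40% in size.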 Note: potency is the fitted concentration of half-maximal effect. Particulars: renal proximal tubule cells viability; activity change, negative = cytotoxicity: at 91.7 µM (top of the series) unless noted. In outline:
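Rat kidney proximal tubule cells, freshly isolated; 1000 cells/well, 5 hr settle, compound 40 hr 37 °C. CellTiter-Glo 20 min RT, luminescence read. AC50 by standard Hill fit.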

The nature of test [5]: Cellular Toxicity (caspase-3) HUV-EC-C (AID 656). An outline of the steps:
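Luminescent caspase-3/7 activation (aminoluciferin substrate cleavage) in HUV-EC-C cells after 16 hr compound exposure, 37°C. Signal normalized to DMSO basal and 100 uM tamoxifen as 100%; AC50 from concentration-response fitted with the Hill equation.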

Test [6] is described as follows: Cellular Toxicity (caspase-3) BJ (AID 658).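 Note: cells exposed to compound for 16 hours; 0% = DMSO basal and 100% = 10 µM staurosporine.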 In outline:
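Luminescent aminoluciferin-substrate cleavage reports caspase 3/7 activity in normal human BJ fibroblasts after 16 hr compound exposure at 37 °C. Normalized to DMSO (basal) and 10 uM staurosporine (100%); AC50 from Hill fit of concentration-response.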

Test [7] can be described thus: Cellular Toxicity (caspase-3) MRC-5 (AID 659).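 Note: cells exposed to compound for 16 h at 37 °C; 0% = DMSO basal and 100% = 10 µM staurosporine.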 An outline of the steps:
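Luminescence from caspase-cleaved aminoluciferin substrate (Caspase-Glo 3/7, 1 hr RT) reports caspase 3/7 activity in MRC-5 lung fibroblasts after 16 hr compound exposure. Normalized to DMSO basal and 10 uM staurosporine as 100%; AC50 from Hill fits.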

Test [8] can be described thus: Cellular Toxicity (caspase-3) Mesangial (AID 660).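 Note: combined caspase 3 and 7 activity read by Caspase-Glo luminescence; cells exposed to compound for 16 h before the caspase read.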 Particulars: Potency: caspase-3 activation. In outline:
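Concentration-response qHTS: compound-induced rise in caspase 3/7 luminescence in human mesangial cells after 16 h, normalized to DMSO and 100 uM tamoxifen controls.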

The nature of test [9]: Cellular Toxicity (caspase-3) Hek293 (AID 664).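 Note: cells exposed to compound for 16 h at 37 °C before readout.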 Particulars: HEK293 caspase-3 activation, DMSO = 0%, 100 µM tamoxifen = 100%; at 92.2 µM (top of the series). An outline of the steps:
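Activation of caspase-3/7 is measured as increased luminescence from cleaved peptide-aminoluciferin substrate in HEK293 cells treated 16 hours at 37 °C. AC50 values come from Hill-equation fits of concentration-response data.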

Test [10] in a line: Cellular Toxicity (caspase-3) N2a (AID 665).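 Note: compound exposure lasted 16 h at 37 °C before readout.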 In outline:
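Plated mouse neuroblastoma N2a cells received titrated compounds for 16 h in complete medium. Caspase activity was then detected with a peptide-aminoluciferin luminescent reagent.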

The nature of test [11]: Cellular Toxicity (caspase-3) NIH 3T3 (AID 666).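 Note: caspase signal read after 16 h compound exposure; 0% = DMSO basal and 100% = 100 µM tamoxifen stimulation.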 An outline of the steps: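 Concentration-response qHTS in NIH 3T3 mouse fibroblasts scores caspase-3/7 activation as rising luminescence after 16 hr compound exposure. Signals are scaled between DMSO-only and 100 uM tamoxifen.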
A short description of test [12]: Cell Viability - LYMP1-003 - Assay at 24 hr (AID 963). Note: potency is the fitted concentration of half-maximal effect. An outline of the steps:
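Acute toxicity in LYMP1-003 lymphoblastoid cells: 24 hr compound treatment at 37 C, ATP measured with CellTiter-Glo after 30 min at room temperature. AC50 derived by fitting the Hill equation to qHTS titrations.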

The nature of test [13]: Cell Viability - LYMP2-003 (AID 965).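 For activity change, negative = cytotoxicity: 0% = DMSO only and full effect = 92 µM tetraoctylammonium bromide.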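 Note: cells exposed to compounds for 24 h before reading; nearly all actives have a fitted effect of over 50% in size.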 Note: potency is the fitted concentration of half-maximal effect. In outline:
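CellTiter-Glo luminescence (cellular ATP) after 24 h compound exposure at 37 C in complete medium; 2500 cells/well, 5 h settling beforehand. Concentration-response fitted to standard Hill equation for AC50. Tetraoctylammonium bromide served as positive control.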

The nature of test [14]: Cell Viability - LYMP2-015 (AID 971). Note: nearly all actives have a fitted effect of over 55% in size. Note: potency is the fitted concentration of half-maximal effect. An outline of the steps: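 Acute toxicity was scored as a concentration-dependent drop in intracellular ATP in lymphoblastoid cells after 24 hr compound exposure in complete medium. Detection used CellTiter-Glo luciferase luminescence.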
A short description of test [15]: Cell Viability - LYMP2-019 (AID 973).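 For activity change, negative = cytotoxicity: 0% = DMSO alone and full effect = 92 µM tetraoctylammonium bromide.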 Note: nearly all actives have a fitted effect of over 55% in size. Note: potency is the fitted concentration of half-maximal effect. In outline:
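Cells plated at 2500/well and allowed 5 hr at 37 C before compound addition. After 24 hr incubation, CellTiter-Glo reagent was added, plates sat 30 min at room temperature, and luminescence was recorded.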

Test [16] can be described thus: Cell Viability - LYMP2-016 (AID 984). For activity change, negative = cytotoxicity: % is set by controls: 0 for no effect and ±100 for the full control effect.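 Note: cells exposed to compound for 24 hours at 37 °C; nearly all actives have a fitted effect of over 55% in size.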 Note: potency is the fitted concentration of half-maximal effect. An outline of the steps: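 qHTS, 1536-well: 2500 LYMP2-016 cells/well, 5 hr 37 C, compound added, 24 hr 37 C, CellTiter-Glo 30 min RT, luminescence. Tetraoctylammonium bromide positive control. AC50 via Hill fit.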
Test [17] is described as follows: Cell Viability - LYMP2-018 (AID 985).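 For activity change, negative = cytotoxicity: plate controls were DMSO only for no effect and tetraoctylammonium bromide at 92 µM for full effect.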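 Note: compound exposure lasted 24 hr at 37 °C; nearly all actives have a fitted effect of over 50% in size.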 Note: potency is the fitted concentration of half-maximal effect. An outline of the steps:
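Acute cytotoxicity is scored as a concentration-dependent drop in intracellular ATP after 24 hr exposure of the lymphoblastoid line in complete culture medium, measured by luciferase luminescence. Potency is expressed as AC50 from Hill modelling.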

Test [18] deals with Tumor necrosis factor (Homo sapiens) (UniProt P01375). Kind of test: qHTS assay to identify small molecules that stimulate Tumor Necrosis Factor-alpha (TNF-alpha) secretion (AID 651757; active = well fitted curve in the direction sought with a large enough effect in the signal ratio; the % refers to the signal ratio; note: 0% is about no effect). An outline of the steps: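 Secreted TNF-alpha from compound-treated THP-1 cells (17 hrs, 37 C) was quantified with a homogeneous time-resolved fluorescence antibody assay.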
(In general: qHTS replaces the single test concentration by a dilution series.)

A short description of test [19]: Cell Viability - Hek293 (AID 427;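 active = compounds whose dose-response curve shows a full or clear partial loss of cell viability, called from curve shape rather than a numeric limit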;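 note: potency is the fitted concentration of half-maximal effect; cells exposed to compound for 40 hours at 37 °C before reading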). The conditions noted are these: qHTS. An outline of the steps:
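Luminescent ATP content (CellTiter-Glo, 20 min at room temperature) was measured after a 40 hr, 37 °C compound exposure of HEK293 cells. AC50 values came from Hill-equation fits of qHTS concentration-response data normalized to DMSO and 100 uM tamoxifen.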

The nature of test [20]: Cell Viability - Mesenchymal (AID 546).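 Note: cells exposed to compound for 40 hours before reading.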 Note: potency is the fitted concentration of half-maximal effect. The conditions noted are these: mesenchymal cells viability, qHTS; activity change, negative = cytotoxicity: at 91.7 µM (top of the series). An outline of the steps:
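Normal human renal glomerulus-derived kidney mesenchymal cells, 1000 per well in complete medium, were treated with compounds for 40 hr at 37 °C. Viability was read as intracellular ATP by CellTiter-Glo luminescence; AC50 values came from Hill-equation fits of qHTS concentration-response data.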

Sequence of Tumor necrosis factor (Homo sapiens) (P01375 whole entry, looked up): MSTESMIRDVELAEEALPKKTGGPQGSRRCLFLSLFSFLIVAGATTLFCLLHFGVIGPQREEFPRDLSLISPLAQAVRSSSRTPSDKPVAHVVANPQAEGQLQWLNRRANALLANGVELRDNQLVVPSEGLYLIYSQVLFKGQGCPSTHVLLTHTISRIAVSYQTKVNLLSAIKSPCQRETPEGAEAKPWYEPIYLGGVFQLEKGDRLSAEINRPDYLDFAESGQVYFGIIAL

Regarding `CC(=O)[O-].CC(=O)[O-].O.O.[Cd+2]`, the results for the activity change, negative = cytotoxicity in [1] and in test [2] were -111% (active) and -127% (active), respectively. Besides, the Potency in test [3] is 2.51 µM (active); in test [4], 25.1 µM [primary cells of rat origin] (active); in test [14], 39.8 µM (active). Moreover, the compound was classed as inactive in test [5], in test [6], in test [7], in test [10] and in test [11]. For the same compound, the Potency result in test [8], in [12], in test [13], in [15], in test [16] and in test [17] was “inactive” throughout. The Potency result in test [18] was “inactive”. The caspase-3 activation in [9] is 4.76%.
Consider `O=[N+]([O-])c1cc(C(F)(F)F)cc([N+](=O)[O-])c1Cl`, for which the Potency in test [19] is over 92 µM; in test [14], 31.6 µM (active); in test [15], 31.6 µM (active); in test [16] it was 31.6 µM (active); in test [17] it was 31.6 µM (active). Further, in [2], the activity change, negative = cytotoxicity was -150% (active). For the same compound, the Potency entry in [4], in [20], in test [8], in test [12] and in test [18] was “inactive” in each case. The compound was classed as inactive in test [5], in [7], in test [10] and in [11]. For the same compound, in [9], the caspase-3 activation is -11.2%.
Turning to `c1ccc2cc3c(cc2c1)-c1cccc2cccc-3c12`, the Potency in [19] was over 92 µM. In test [1], the activity change, negative = cytotoxicity is -2.25%. In addition, the Potency entry in [2], in test [3], in test [4], in [20], in test [8] and in test [12] was “inactive” throughout. Besides, the Potency entry in [13], in test [14], in test [15], in test [16], in test [17] and in test [18] was “inactive” throughout. Besides, the compound was classed as inactive in test [5], in [6], in [7], in test [10] and in test [11]. The caspase-3 activation in test [9] was -1.28%.
As for `COP(=O)(OC)O/C(=C\Cl)c1cc(Cl)c(Cl)cc1Cl`, the Potency entry in test [3], in test [4], in [20], in test [8], in [12] and in [13] was “inactive” in each case. Further, the Potency entry in test [14], in [15], in test [16] and in [18] was “inactive” in each case. For the same compound, the call in test [5], in test [6], in [7], in [10] and in [11] was inactive. For the same compound, the caspase-3 activation in [9] is -4.53%.
Consider `C[C@@H]1CC[C@@]2(OC1)O[C@H]1[C@@H](O)[C@H]3[C@@H]4CC[C@H]5C[C@@H](O[C@@H]6O[C@H](CO)[C@H](O[C@@H]7O[C@H](CO)[C@@H](O)[C@H](O[C@@H]8OC[C@@H](O)[C@H](O)[C@H]8O)[C@H]7O[C@@H]7O[C@H](CO)[C@@H](O)[C@H](O[C@@H]8O[C@H](CO)[C@@H](O)[C@H](O)[C@H]8O)[C@H]7O)[C@H](O)[C@H]6O)[C@H](O)C[C@]5(C)[C@H]4CC[C@]3(C)[C@H]1[C@@H]2C`, for which the Potency in test [19] was 27.5 µM (active); in test [1] it was 31.6 µM (active); in test [2], 31.6 µM (active); in test [3], 20 µM (active); in test [4], 7.94 µM (active); in test [20] it was 31.6 µM (active). Further, the Potency in test [12] was 7.94 µM (active); in test [13], 20 µM (active); in [14], 15.8 µM (active); in [15], 12.6 µM (active); in test [16], 25.1 µM (active); in test [17], 25.1 µM (active). The result in [5], in [6], in [7], in test [10] and in test [11] was inactive. Besides, the Potency result in test [8] and in [18] was “inactive” each time. Also, the caspase-3 activation in [9] is -8.63%.
